# Experimental data as given in PubChem BioAssay (NCATS).
# Results filed as inconclusive are left out. Entries that show only a call come without a potency. The source made the active and inactive calls. Unless noted, calls follow the shape of the dose curve; as a rule, active = well fitted curve in the direction sought with a large enough effect in the repeat runs; inconclusive = weak or mixed curves; inactive = no such curve, though single readings can be large; an effect the other way counts as inactive or inconclusive.
# Key:
# [1] = target: N-terminal Xaa-Pro-Lys N-methyltransferase 1 (Homo sapiens) (UniProt Q9BV86); experiment: Confirmatory qHTS for Inhibitors of N-terminal methyltransferase 1 (NTMT1): MTaseGlo Assay (AID 1645874; active = well fitted curve in the direction sought with a large enough effect; an effect the other way counts as inactive or inconclusive; also: potency is read from the fitted curve at half-maximal effect; nearly all actives have a fitted effect of over 65% in size)
# Chain of N-terminal Xaa-Pro-Lys N-methyltransferase 1 (Homo sapiens) (Q9BV86 whole entry, looked up): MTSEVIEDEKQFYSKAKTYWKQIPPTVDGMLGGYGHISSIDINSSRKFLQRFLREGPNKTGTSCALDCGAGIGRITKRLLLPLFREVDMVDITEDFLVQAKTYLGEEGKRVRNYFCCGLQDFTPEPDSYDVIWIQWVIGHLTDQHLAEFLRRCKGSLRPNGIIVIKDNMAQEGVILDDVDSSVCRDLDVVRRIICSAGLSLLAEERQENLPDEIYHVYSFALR
# Summary of the method: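 MTase-Glo luminescence measured SAH formed by 125 nM NTMT1 from 100 uM SAM and 1 uM SPKRIA peptide over 30 min at room temperature, following 15 min compound preincubation. Percent inhibition against no-enzyme and DMSO controls gave 4-parameter Hill fits.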
# [2] = target: Calcium and integrin-binding protein 1 (Homo sapiens) (UniProt Q99828); experiment: Primary qHTS for Identification of Calcium Integrin Binding Protein 1 (CIB1) Competitor (AID 1508620; active = well fitted curve in the direction sought with a large enough effect; an effect the other way counts as inactive or inconclusive;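 also: GST tagged CIB1 binding a fluorescein labelled alphaIIb integrin peptide tracer; top concentration of the series differs between compounds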)
# Chain of Calcium and integrin-binding protein 1 (Homo sapiens) (Q99828 whole entry, looked up): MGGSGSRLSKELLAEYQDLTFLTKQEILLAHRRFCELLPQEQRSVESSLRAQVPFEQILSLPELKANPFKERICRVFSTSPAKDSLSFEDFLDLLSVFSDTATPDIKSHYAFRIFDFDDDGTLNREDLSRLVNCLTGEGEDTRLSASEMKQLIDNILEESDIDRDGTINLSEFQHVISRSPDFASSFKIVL
# Summary of the method: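 Fluorescence polarization competition: GST-tagged CIB1 (1 uM final) preincubated with compound 15 min at room temperature, then FITC-labelled alphaIIb peptide (100 nM final) added. After 15 min at room temperature, polarization read at Ex 480/Em 540.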
# [3] = target: Cytochrome P450 2D6 (Homo sapiens) (UniProt P10635); experiment: Cytochrome P450 family 2 subfamily D member 6 (CYP2D6) small molecule antagonists: luciferase biochemical (cell-free) qHTS assay (AID 1645840); also: nearly all actives have a fitted effect of over 55% in size; also: potency is read from the fitted curve at half-maximal effect
# Chain of Cytochrome P450 2D6 (Homo sapiens) (P10635 whole entry, looked up): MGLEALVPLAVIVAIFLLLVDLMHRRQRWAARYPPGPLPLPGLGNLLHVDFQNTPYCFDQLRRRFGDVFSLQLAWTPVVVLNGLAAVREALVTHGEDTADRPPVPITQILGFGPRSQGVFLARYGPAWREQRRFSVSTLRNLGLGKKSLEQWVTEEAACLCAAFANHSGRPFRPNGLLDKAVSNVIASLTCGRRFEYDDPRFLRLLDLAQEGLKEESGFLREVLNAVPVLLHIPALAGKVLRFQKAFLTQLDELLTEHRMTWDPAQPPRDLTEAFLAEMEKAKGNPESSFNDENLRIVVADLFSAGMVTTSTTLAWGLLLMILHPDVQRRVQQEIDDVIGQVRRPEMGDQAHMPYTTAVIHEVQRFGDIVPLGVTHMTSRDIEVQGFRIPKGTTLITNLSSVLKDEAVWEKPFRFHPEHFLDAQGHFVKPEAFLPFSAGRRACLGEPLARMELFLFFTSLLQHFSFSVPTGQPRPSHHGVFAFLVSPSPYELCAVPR
# Summary of the method: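 P450-Glo CYP2D6 system: proluciferin substrate converted by enzyme to luciferin, read by luminescence proportional to activity. Enzyme-substrate mix with compound 10 min at room temperature, then NADPH regeneration 1 h before detection reagent.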
# [4] = target: Cytochrome P450 2C9 (Homo sapiens) (UniProt P11712); experiment: Cytochrome P450 family 2 subfamily C member 9 (CYP2C9) small molecule antagonists: luciferase biochemical (cell-free) qHTS assay (AID 1645842); also: nearly all actives have a fitted effect of over 55% in size; also: potency is read from the fitted curve at half-maximal effect
# Chain of Cytochrome P450 2C9 (Homo sapiens) (P11712 whole entry, looked up): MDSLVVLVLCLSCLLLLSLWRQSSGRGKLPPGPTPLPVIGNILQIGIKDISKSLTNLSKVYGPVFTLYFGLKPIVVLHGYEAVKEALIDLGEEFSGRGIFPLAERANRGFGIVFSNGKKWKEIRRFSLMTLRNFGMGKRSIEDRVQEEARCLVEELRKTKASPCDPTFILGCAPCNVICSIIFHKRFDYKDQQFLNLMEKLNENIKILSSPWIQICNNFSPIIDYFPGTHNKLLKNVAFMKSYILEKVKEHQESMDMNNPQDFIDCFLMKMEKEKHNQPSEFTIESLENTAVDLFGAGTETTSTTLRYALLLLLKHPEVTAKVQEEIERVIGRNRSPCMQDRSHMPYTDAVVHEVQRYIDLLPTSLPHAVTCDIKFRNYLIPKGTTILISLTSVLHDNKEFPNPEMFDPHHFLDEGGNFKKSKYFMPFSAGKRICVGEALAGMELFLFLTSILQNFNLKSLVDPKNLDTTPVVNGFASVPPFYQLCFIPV
# Summary of the method: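 P450-Glo CYP2C9 system: proluciferin substrate with enzyme in mix containing 0.4% BSA, 10 min at room temperature, then NADPH regeneration solution added and incubated 1 h at 37C. Detection reagent stopped reaction; luminescence read after 20 min as RLU.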
# [5] = Primary qHTS for inhibitors of nuclear receptor binding SET domain protein 2 (NSD2) in an isogenic RCH-ACV NSD2 p.E1099K mutant (9B) (AID 1645876; active = well fitted curve in the direction sought with a large enough effect; an effect the other way counts as inactive or inconclusive; also: nearly all actives have a fitted effect of over 70% in size; also: potency is read from the fitted curve at half-maximal effect)
# [6] = Primary qHTS for inhibitors of nuclear receptor binding SET domain protein 2 (NSD2) in an RCH-ACV wild type WT cells (2C) (AID 1645877; active = well fitted curve in the direction sought with a large enough effect; an effect the other way counts as inactive or inconclusive; also: nearly all actives have a fitted effect of over 70% in size)
Compound,Potency [1],Potency [2],Potency [3],Potency [4],Potency [5],Potency [6]
N#Cc1cccc(-c2c[nH]c3ncnc(N4CCOCC4)c23)c1,39.8 µM (active),,,,,
COc1ccccc1N1CCN(CCCCNC(=O)c2ccc(-c3cscn3)cc2)CC1,,inactive,6.01 µM (active),,,
COc1c2c(c(C)c3c1C(=O)OC3)OC1(C)CC(O)C34OC(OC)(CC(O)C3(C)C1C2)OC4(C)C (stereo not drawn),,inactive,,,,
COc1cccc(OC)c1-c1cc(C(=O)N[C@@H](CC(C)C)C(=O)O)nn1-c1ccnc2cc(Cl)ccc12,,inactive,23.9 µM (active),16.9 µM (active),,
CC1(C)CC[C@]2(C(=O)O)CC[C@]3(C)C(=CCC4[C@@]5(C)CC[C@H](O[C@H]6O[C@H](C(=O)O)[C@@H](O)[C@H](O[C@@H]7O[C@H](CO)[C@H](O)[C@H](O)[C@H]7O)[C@H]6O)C(C)(C)C5CC[C@]43C)[C@@H]2C1 (stereo partly drawn),,inactive,,,,
COc1ccc(-n2[nH]c3c(cnc4ccccc43)c2=O)cc1,,inactive,inactive,inactive,inactive,inactive
CCOC(=O)c1ccc(NC2CCCCC2)c(N)c1,,inactive,9.52 µM (active),5.35 µM (active),,
COc1ccc(Oc2c(Cl)cnn(C3c4ccccc4-c4ccccc43)c2=O)cc1,,inactive,inactive,9.52 µM (active),inactive,
O=C(Nc1ccccc1)Nc1ccc(-c2ccc(C(=O)C3CCCC3C(=O)O)cc2)cc1 (stereo not drawn),,inactive,inactive,16.9 µM (active),inactive,inactive
CCCNCCOc1ccc(NC(=O)c2c[nH]c3c2C(=O)CCC3)cc1F,,inactive,inactive,inactive,,
CC[C@@H](C)[C@H](N)C(=O)N1Cc2ccccc2C1,,inactive,13.5 µM (active),inactive,inactive,
N[C@@H](CC(=O)Nc1ccc(Oc2cc(F)c(F)cc2Br)cc1)C(=O)O,,inactive,inactive,,,
CCOc1ccc(-c2nn3ncccc3c2-c2ccc(S(C)(=O)=O)cc2)cc1,,inactive,1.07 µM (active),4.77 µM (active),,
COc1cccc(Cn2ncc3c4sc(S(C)=O)cc4n(C)c3c2=O)c1 (stereo not drawn),,inactive,10.7 µM (active),12 µM (active),,
Cc1nnc(-c2ccc3occ(-c4ccc(S(C)=O)cc4)c3c2)o1 (stereo not drawn),,inactive,inactive,19 µM (active),,
Cc1ccc(COC(=O)N2CC[C@@H](CNc3ncccn3)[C@@H](F)C2)cc1,,inactive,16.9 µM (active),13.5 µM (active),,
O=C(NC/C=C/CN1CCN(c2cccc(Cl)c2Cl)CC1)c1ccc(-c2ccccn2)cc1,,inactive,1.2 µM (active),10.7 µM (active),,
CC(=O)NCC1CN(c2ccc(-c3ccc(CNCc4cn[nH]n4)cc3)c(F)c2)C(=O)O1 (stereo not drawn),,inactive,inactive,15.1 µM (active),,
COCCN1CCC(C(=O)NO)(S(=O)(=O)c2ccc(Oc3ccc(OC(F)(F)F)cc3)cc2)CC1,,inactive,,,,
Cn1c2ccc(NC(=O)c3ccccc3)cc2c(=O)n2nc(C(=O)O)cc12,,inactive,inactive,inactive,inactive,
COc1ccc(-c2ccn(CC[C@](C)(C(=O)NO)S(C)(=O)=O)c(=O)c2)c(F)c1,,inactive,inactive,inactive,,
NC[C@H]1CCC[C@@H](CNC(=O)[C@@H](Cc2c[nH]c3ccccc23)NC(=O)N2CCC3(C=Cc4ccccc43)CC2)C1,,inactive,10.5 µM (active),1.86 µM (active),,
N[C@@H](CCNCc1ccc(Cl)cc1)C(=O)N1CCCCC1,,inactive,10.7 µM (active),inactive,inactive,inactive
CCNC(=O)OC1CCN(c2nncc3cc(OC)c(OC)cc23)CC1,,inactive,16.9 µM (active),15.1 µM (active),,
C[C@@H](c1ccccc1)N(C(N)=NC#N)c1cccc2ncccc12,,inactive,inactive,10.7 µM (active),inactive,inactive
Oc1ccccc1-c1cc(-c2ccccc2F)[nH]n1,,inactive,inactive,13.5 µM (active),,
C[C@@H](NC(=O)c1cc(C(=O)N[C@@H](Cc2ccccc2)[C@H](O)CNC2CC2)cc(N(C)S(C)(=O)=O)c1)c1ccccc1,,inactive,4.77 µM (active),4.25 µM (active),inactive,
Cc1ccc(-n2nc(C(C)(C)C)cc2NC(=O)Nc2cc(COc3cccnc3)[nH]n2)cc1,,inactive,15.1 µM (active),7.56 µM (active),18.3 µM (active),
CC(=O)OC(C)(C)/C=C/C(=O)[C@](C)(O)C1[C@H](O)C[C@@]2(C)[C@@H]3CC=C4[C@@H](C[C@H](O[C@@H]5O[C@H](CO)[C@@H](O)[C@H](O)[C@H]5O)C(=O)C4(C)C)[C@]3(C)C(=O)C[C@]12C (stereo partly drawn),,inactive,,,,
